According to PubChem BioAssay AID652054 (National Center for Advancing Translational Sciences (NCATS), 2013):
About 9,100 (2.5%) of roughly 360,000 compounds were called active. Roughly 4% stayed inconclusive and do not appear here. The sample holds actives, similar compounds and a random draw of the others, so the mix is not that of the screen. Rule as the data show it: active = max response below about -50%; inconclusive = no clear call, values can overlap the other calls; inactive = above that.

molecular target: D(3) dopamine receptor (Homo sapiens) (UniProt P35462); test: qHTS of D3 Dopamine Receptor Antagonist: qHTS; conditions: D3R cells, DiscoveRx beta-arrestin luminescence, antagonist mode; active compounds read low
Outline: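 Cells expressing the human receptor were seeded at 1500 cells/well, incubated overnight at 37 degrees C in 5% CO2, then exposed to library compounds with dopamine controls for 90 minutes at 37 degrees C before luminescent detection.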
% is scaled to controls: 0 for no effect and ±100 for the full control effect.

Sequence of D(3) dopamine receptor (Homo sapiens) (P35462 whole entry, looked up): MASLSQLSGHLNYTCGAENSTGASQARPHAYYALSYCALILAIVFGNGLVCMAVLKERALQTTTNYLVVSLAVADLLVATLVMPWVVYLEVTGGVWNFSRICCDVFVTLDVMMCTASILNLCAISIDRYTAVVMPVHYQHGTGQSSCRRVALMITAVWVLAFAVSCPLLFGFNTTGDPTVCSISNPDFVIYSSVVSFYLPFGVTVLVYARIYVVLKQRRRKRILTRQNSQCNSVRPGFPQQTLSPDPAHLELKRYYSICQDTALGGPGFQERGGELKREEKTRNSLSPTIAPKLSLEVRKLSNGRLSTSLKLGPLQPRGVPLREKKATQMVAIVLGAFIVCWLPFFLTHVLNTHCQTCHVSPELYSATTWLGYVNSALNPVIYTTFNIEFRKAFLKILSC

Max response, negative = inhibition, active:
CCOC(=O)C1Sc2[nH]c(=O)sc2C(c2ccc(Cl)cc2)C1C(=O)OCC (stereo not drawn) -67.4%
COc1ccc(CNC(=O)CN2CCC(n3nnc4cc(F)ccc43)CC2)cc1 -83.8%
CCOC(=O)c1[nH]c2ccc(OC)cc2c1NC(=O)CCN1CCN(Cc2ccccc2)CC1 -54.8%
CCCCN(CC)CCCNC(=O)CS(=O)(=O)Cc1nc(-c2cccc(OC)c2)oc1C -50.9%
O=C(N1CCOCC1)N1CCOCC1 -50.3%
COc1ccc(-c2cc(=O)oc3cc(OCC(=O)N(C)C4CCS(=O)(=O)C4)ccc23)cc1 (stereo not drawn) -51.8%
CCOC(=O)CNC(=O)CSc1nnc(COc2ccc(Cl)cc2)n1CC -55.4%
CCOc1ccccc1C(=O)NC1CC2CCCC(C1)N2Cc1ccccc1 (stereo not drawn) -77.3%
Nc1cc(OC(=O)c2ccccc2Br)nn1S(=O)(=O)c1ccccc1 -73.2%
CCOC(=O)c1cc2cc(OC)ccc2n1C1CCN(C)CC1 -92.9%
COc1ccc(C(CNC(=O)c2cccc(S(=O)(=O)Nc3ccc(Br)cc3)c2)N(C)C)cc1 (stereo not drawn) -53.5%
CN(Cc1ccccc1)Cc1ccccc1F -76.7%
O=C(Nc1ccccc1)N1CCN(Cc2ccccc2)CC1 -70.6%
O=c1[nH]c2ccccc2n1C1CCN(CCOc2ccccc2)CC1 -110%
Fc1ccccc1CCNc1nnnn1-c1ccccc1 -77.8%
Cc1cc(=O)oc(C)c1C(=O)NCCN(C)Cc1ccccc1 -76.1%
CC1CCN(c2ccc([N+](=O)[O-])c(SCCO)c2)CC1 -51.8%
O=C(NC1CCN(Cc2ccccc2)CC1)c1cc(Br)c(Br)[nH]1 -86.7%
O=C(CSc1nnc(-c2ccco2)n1-c1ccccc1)NCCc1ccccc1 -54.3%

Max response, negative = inhibition, inactive:
CCNC(=O)C1(C)CCCN(C(=O)c2c(C)noc2C)C1 (stereo not drawn) 0%
Cc1cccc(C)c1NC(=O)CN1CCN(c2ccc(F)cc2)CC1 -14.3%
C[C@@H]1CN([C@H](C)CO)C(=O)CCCn2nncc2CO[C@@H]1CN(C)C(=O)OCc1ccccc1 -23.6%
C[C@@H]1CC2=C(C(=O)OC(C)(C)O2)[C@@H](C2CC2)O1 20%
CCc1c(-c2ccc(F)cc2)ncn1Cc1cccc(-c2ccccc2)c1 -10.3%
Cc1cc(C(=O)NC2CC(C)(C)Cc3c2cnn3-c2ccccc2)n[nH]1 (stereo not drawn) -0.849%
CC(=O)c1cccc(-c2cnc3c(NC=O)cc(-c4cccc(C(=O)N(C)C)c4)cn23)c1 39.2%
O=C(C1CC(=O)N(C2CCCC2)C1)N1CCN(c2cccc(C(F)(F)F)c2)CC1 (stereo not drawn) -17.8%
Cc1cc(C)n(-c2ccc3nncn3n2)n1 1.57%
Cc1ccc(NC(=O)c2ccc(CSc3ncnc4nc[nH]c34)cc2)c(C)c1 -9.41%
CCOC(=O)N1CCN(C(c2ccnc3ccccc23)c2nnnn2-c2c(C)cccc2C)CC1 (stereo not drawn) -7.2%
CCN(CC)CCn1c2c(c(SCC(=O)Nc3nc4ccccc4s3)nc1=O)CCCC2 -4.31%
CC1Cc2ccccc2N1S(=O)(=O)c1cccc(C(=O)NCC(c2ccco2)N2CCCC2)c1 (stereo not drawn) -17.2%
C[C@H]1CN([C@@H](C)CO)C(=O)CCCn2nncc2CO[C@@H]1CN(C)Cc1ccc(Oc2ccccc2)cc1 -10.5%
COc1cccc(-c2cc3nc(NCc4ccccc4OC)n(C)c(=O)c3s2)c1 23.1%
OCCC1CN(Cc2cnc(-c3ccccc3)s2)CCN1CCc1ccccc1 (stereo not drawn) -27.8%
Cc1nn(C)cc1CNC(=O)Nc1ccc(Cl)cc1 6.1%
CCN1C(=O)/C(=C\N2CCN(c3cccc(Cl)c3)CC2)SC1=S -22.6%
O=C(NCc1nnc(SCC(=O)N2CCCCCC2)o1)c1ccc(F)cc1 -15.6%
O=C(c1ccc(C(F)(F)F)cc1)N1CCC(=O)N([C@H](COCc2ccccc2)Cc2ccccc2)CC1 -26.4%
O=C(Nc1cccc(S(=O)(=O)NC2=NCCC2)c1)c1ccc(F)cc1F 5.01%
Cc1ccc(CC2(C)C(=O)Nc3ccc(OC(F)(F)F)cc32)cc1 (stereo not drawn) 0.0703%
CC1(C(=O)Nc2ccc3c(c2)OCCO3)CCN1C(=O)Cc1cc(F)ccc1F (stereo not drawn) 26.4%
Cc1ccccc1OS(=O)(=O)c1cccc([N+](=O)[O-])c1 -14.2%
COc1ccc([C@H]2N[C@]3(CCCN(Cc4ccco4)C3=O)[C@H]3C(=O)N(C)C(=O)[C@@H]23)cc1 -22%
COc1ccc(S(=O)(=O)N(C)C)cc1NC(=O)COC(=O)c1n[nH]c2ccccc12 16%
Cc1ccc(-c2nc3c(C)cc(Br)cn3c2Cc2ccccc2)cc1 -0.352%
COc1ccc(-n2c(-c3ccc(Cl)cc3)n[nH]c2=S)c(OC)c1 15.8%
O=C(/C=C/[C@H]1O[C@@H](n2ccc(=O)[nH]c2=O)[C@H](O)[C@@H]1O)NCc1ccccn1 9.97%
CCOC(=O)C1CCN(C(=O)/C=C/c2cc(OC)c(OC)c(OC)c2)CC1 0.0271%
CNC(=O)C[C@H]1C(=O)N(Cc2ccccc2)C[C@@H]1CSC -17.4%
CN(Cc1ccc(C(F)(F)F)cc1)C(=O)[C@H]1O[C@@H](n2cnc3c(N)ncnc32)[C@H](O)[C@@H]1O 14.2%
CN(Cc1ccccc1)C(=O)[C@@H]1CCCN1C(=O)[C@@H]1CCCN1C(=O)c1c(F)cccc1F -11.2%
O=C(COC(=O)c1cccc(Cl)c1Cl)NC1CCCCCC1 -13.8%
CCCC(c1nnnn1C(C)(C)C)N1CCN(Cc2ccccc2)CC1 (stereo not drawn) -5.41%
Cc1nnc(NC(=O)c2ccc3nccnc3c2)s1 -10.2%
CCCNC(=O)C[C@@H]1CC[C@@H]2[C@H](COC[C@H](O)CN2C(=O)c2cc(Cl)cc(Cl)c2)O1 13.7%
Cc1cc2cc3n(c2nn1)N=C(Cl)CC3 10.6%
COc1ccc(-c2[nH]nc3c2C(c2ccncc2)C(C#N)=C(N)O3)cc1 (stereo not drawn) -18.7%
COc1ccc(Cl)cc1NC(=O)CN(C)C(=O)c1cn(-c2ccccc2)nc1-c1cccs1 0.189%
COc1ccc(-c2cc3c(c4c2ccn4C)C2CCC3C2)cn1 (stereo not drawn) 12.4%
O=C(c1cccc(Cl)c1)N1CCN(Cc2ccccc2)CC1 7.13%
COc1cccc(C(O)c2ncc(-c3ccc4ccccc4c3)[nH]2)c1 (stereo not drawn) 38.7%
O=C(Nc1ccc2c(c1)OCCO2)C1c2ccccc2OCC(=O)N1Cc1ccccn1 (stereo not drawn) 33.3%
O=C(CN1CCN(C(=O)c2ccco2)CC1)Nc1ccc2c(c1)OCO2 -5.37%
CCCCn1nnnc1C1(C)CCC(=O)N1Cc1ccc(OC)c(OC)c1 (stereo not drawn) 27.1%
CCCCC[C@@H]1C=C(C(=O)OCC)[C@H](c2ccccc2)N1S(=O)(=O)c1ccc(C)cc1 0%
COc1cc(C=C(OC(C)=O)c2ccc3c(c2)OCO3)cc(OC)c1OC 24.2%
CCOC(=O)c1cnn2c(SC)ncnc12 -12.7%
CN(C)CCNC(=O)c1ccc(-c2cn3c(-c4ccc(Oc5ccccc5)cc4)cnc3cn2)cc1 -27.6%
CC(CC(=O)O)C(=O)c1ccc(Cl)c([N+](=O)[O-])c1 (stereo not drawn) 7.05%
CC(=O)c1nn(-c2ccccc2)c(=Nc2ccccc2)cc1C 18.5%
CCCCCCN1C[C@@H](O)[C@H](n2cc(COC(=O)c3ccccc3)nn2)C[C@@H]1c1ccc(Cl)cc1 3.45%
CC1(C(=O)NS(=O)(=O)c2ccccc2)CCN1C(=O)Cc1ccc(-c2ccccc2)cc1 (stereo not drawn) -7.77%
CC(=O)c1ccc(-c2cnc3c(NC=O)cc(-c4cccc(NS(C)(=O)=O)c4)cn23)cc1 127%
COC(=O)[C@]12CCCCC=C1N(CCC1=CCCCC1)C(=O)[C@H](CC(=O)N1CCSCC1)C2 -7.56%
CNC(=O)C(NC(=O)c1ccccc1)=C(C)C 0.178%
Cc1cc2nc(-c3ccc(Cl)cc3)c(Cc3cccc(F)c3)n2c(C)c1Br 0%
Cc1ccccc1-c1n[nH]c(=S)n1/N=C/c1ccc(-c2ccccc2Br)o1 -16.9%
Cc1cc(NC(=O)CCN2CCN(Cc3ccccc3)CC2)ccc1Br -20.3%
CSc1ccc(CNC(=O)C2(C)CCCN2C)cc1 (stereo not drawn) 0%
COC(=O)C[C@@H]1C=C[C@@H](NC(=O)c2ccc3c(c2)OCO3)[C@@H](CO)O1 -7.72%
Cc1ccc(CN2CCN(Cc3ccc4ncccc4c3)CC2CCO)cc1 (stereo not drawn) -16%
CCc1nc2c(OCCc3cccc(OC)c3)cccn2c1N(C)C(=O)c1ccc(C)cc1 -6.67%
O=C(Nc1ccc(Cl)cc1)c1csc([C@@H]2O[C@H](CO)[C@H](O)[C@H](O)[C@H]2O)n1 -15.5%
Cc1cc(=O)[nH]c(SCC(=O)Nc2ccc(Br)cc2)n1 -12.6%
CC(C)n1ncc2c(C(=O)N3CCN(Cc4cccs4)CC3)cc(C3CC3)nc21 -22.9%
COc1ccccc1-c1cc(NC(C)=O)c2ncc(-c3ccc(F)cc3)n2c1 0%
O=C(NCC1CCCO1)c1ccc(S(=O)(=O)Nc2ccc(F)cc2)cc1 (stereo not drawn) -12.1%
